For 27 compounds, growth results are on record in PubChem BioAssay (NCI).

Molecules are shown by their SMILES. The panel holds about 83,000 compounds, 20% with a hit somewhere; the sample as a whole holds those more often.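 Growth was measured after 48 h exposure to one concentration of compound in 96-well plates. Values under 10 count as active.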 Values without a mark were called inactive. The source made the active and inactive calls.

What all share (test): NCI-60 one-dose screen, 48 h (100 = growth as untreated, 0 = no growth, -100 = all killed)
Holding throughout (details): 10 µM unless noted

Assay [1] deals with SNB-75 CNS.
In assay [2] the test system is SNB-19 CNS.
Assay [3] has as its system U251 CNS.
For assay [4], the system named is PC-3 prostate.
Assay [5] deals with SK-MEL-5 melanoma.
Assay [6] deals with UACC-62 melanoma.
The test system of assay [7] is SK-MEL-28 melanoma.
Assay [8] concerns SK-MEL-2 melanoma.
Assay [9] has as its system LOX IMVI melanoma.

Turning to `N#Cc1ccc(C(=O)CSc2nc(Nc3ccc(S(N)(=O)=O)cc3)c3ccccc3n2)cc1`, the growth is 107% in [1]; 100% in assay [2]; 114% in assay [3]; 89.4% in assay [4]; 102% in [5]; 99.4% in assay [6]. In addition, the growth is 109% in assay [7] and 118% in assay [8].

On to `COc1ccc(-c2csc(N/N=C/c3c(-c4ccc(S(C)(=O)=O)cc4)nc4ccccn34)n2)cc1`, for which the growth in assay [1] is 110%; in assay [2], 106%; in [3], 106%; in [5] it was 96.5%; in assay [6], 102%; in assay [9], 126%. In addition, the growth in assay [7] was 107%.

With `Cn1cc(-c2cc(N)n3nc(-c4cn(C)c5ccc(Cl)cc45)cc3n2)c2cc(Cl)ccc21`, the growth in assay [1] was 83.2%; in assay [2], 99.4%; in [3] it was -4.82% (active); in assay [4], 87.3%; in [5] it was 104%; in assay [6], 93.9%. The growth in assay [9] was 11.3%; in assay [7] it was 76.7%; in assay [8], 121%.

Take `CN1CCN(Cc2ccc(NC(=O)c3cncc(C#Cc4cnc5[nH]ncc5c4)c3)cc2C(F)(F)F)CC1`: the growth in assay [1] is 64%; in assay [2], 59.3%; in assay [3], 31.3%; in assay [4] it was 42.3%; in assay [5], 43.4%; in [6], 1.56% (active). The growth is 2.34% (active) in [9], 1.4% (active) in [7] and -49.6% (active) in assay [8].

`N=C1CC(=O)NN1C(=O)CSc1nc2sc3c(c2c(=O)n1-c1ccc(Cl)cc1)CCCC3`: the growth in [1] was 73.7%; in [2], 92.9%; in assay [3], 101%; in [5], 103%; in [6] it was 93.9%; in [9], 97.1%. For the same compound, the growth in assay [7] is 108%; in [8] it was 128%.

Take `CCCC(=O)NC(c1cccc(N(C)C)c1)c1cc(C)c2cccnc2c1O` (centres undefined): the growth in assay [1] is 76.8%; in assay [2], 69.3%; in [3] it was 55.5%; in assay [4], 50.1%; in [5], 62.7%; in assay [6], 46.1%. Moreover, the growth was 77.1% in [7] and 89.9% in [8].

In the case of `COc1ccc(C(=O)/C=C/c2ccc(Oc3nc(NCCO)nc(N4CCOCC4)n3)c(OC)c2)cc1`, the growth in assay [1] is 89.6%; in assay [2], 69.3%; in [3] it was 43.1%; in assay [4], 80%; in [5], 95.2%; in assay [6] it was 70.3%. Further, the figures for the growth in [7] and in [8] were 97.3% and 101%, respectively.

Turning to `CC(C)NC(=O)c1cc(-c2ccc(NC(=O)Nc3ccc(N4CCOCC4)c(C(F)(F)F)c3)cc2)nc2cccnc12`, the growth is 82.6% in assay [1]; 62.6% in assay [2]; 47% in [3]; 78.7% in assay [5]; 75.3% in [6]; 47.9% in assay [9]. The growth was 59.2% in [7] and 75.5% in [8].

As for `Nc1c(C(=O)Nc2ccc(C(F)(F)F)cc2)sc2nc(-c3cnccn3)cc(-c3cccs3)c12`, the growth in assay [1] is 34.2%; in assay [2], 52.2%; in assay [3] it was 79.5%; in assay [4], 42.2%; in assay [5] it was 90.1%; in [6], 84.6%. The growth in assay [7] was 89.8%; in assay [8] it was 101%.

In the case of `CC(=O)Oc1ccccc1C(=O)Nc1ccc(C(=O)/C=C/c2cccs2)cc1`, the growth was 113% in assay [1]; 101% in assay [2]; 99.4% in assay [3]; 101% in assay [5]; 98.3% in assay [6]; 100% in assay [9]. Moreover, the figures for the growth in assay [7] and in [8] were 106% and 122%, respectively.

Regarding `N#Cc1c(-c2ccc(Cl)cc2)nc2c(-c3ccccc3)c(Nc3ccccc3)nn2c1N`, the growth is 4.2% (active) in assay [1]; 72.8% in assay [2]; 19.8% in [3]; 62.2% in assay [4]; 92.9% in [5]; 62.8% in assay [6]. For the same compound, the growth was 82.5% in [7] and 96% in assay [8].

Regarding `COc1cccc(COc2ccc(/C=C3/C(=O)Nc4cc(Cl)ccc43)cc2)c1`, the growth in assay [1] was 84.2%; in [2], 97.5%; in assay [3] it was 98.9%; in assay [4] it was 84.5%; in assay [5], 93%; in assay [6] it was 86.7%. Further, the growth in assay [9] is 97.9%; in assay [7] it was 102%; in [8] it was 107%.

Regarding `OC1CCN(CCCOc2c3ccccc3nc3c2oc2ccccc23)CC1`, the growth was -1.06% (active) in assay [1]; 0.345% (active) in assay [2]; 4.21% (active) in assay [3]; -69.1% (active) in assay [5]; -57.8% (active) in assay [6]; -63.3% (active) in assay [9]. The growth in assay [7] was -2.42% (active).

Turning to `Clc1ccc2c(NCCCN3CCOCC3)c3oc4ccc(Cl)cc4c3nc2c1`, the growth in assay [1] was 79.6%; in assay [2] it was 69.6%; in [3] it was 44.1%; in [4], 60.8%; in [5], 74.2%; in assay [6] it was 98.7%. Besides, the growth in assay [9] is -82.8% (active); in assay [7], 80.4%; in [8], 122%.

`Cn1ccnc1C(=O)/C=C/c1ccc(NC(=O)Nc2ccccc2)cc1`: the growth is 17.1% in [1]; 21.8% in assay [2]; 2.77% (active) in assay [3]; 37.8% in assay [4]; 77.9% in assay [5]; 38.5% in [6]. Further, the growth in [7] was 75.1%; in assay [8] it was 102%.

For the compound `C[C@@H](Nc1c(C#N)cnc2ccc(-c3cnc(N)nc3)cc12)c1ccccc1`, the growth was -13.2% (active) in assay [1]; 26.3% in assay [2]; 18.1% in [3]; 10% in [4]; -74.2% (active) in [5]; -9.74% (active) in [6]. Further, the growth in assay [9] was 11.7%; in [7], 20%.

With `CC(C)Sc1nc(Nc2ccc(S(N)(=O)=O)cc2)c(C#N)c(-c2ccc(F)cc2)n1`, the growth is 40.9% in assay [4]; 54.3% in assay [5]; 46.5% in [6]; 78% in assay [7]; 92.5% in [8].

On to `Clc1ccc(Cc2nnc3sc(-c4cccnc4)nn23)cc1`, for which the growth in assay [1] is 94.4%; in assay [2] it was 93.3%; in assay [3] it was 99%; in [4], 101%; in assay [5], 96.4%; in assay [6], 91.1%. Further, the growth in assay [9] is 96.7%; in assay [7], 109%; in assay [8] it was 113%.

For the compound `CC(=O)Oc1ccccc1C(=O)Nc1ccc(C(=O)/C=C/c2ccncc2)cc1`, the growth is 48.4% in assay [1]; 76% in [2]; 21.1% in [3]; 70.4% in assay [4]; 74% in assay [5]; 50.3% in [6]. Also, the growth is -73.6% (active) in [9], 55.8% in assay [7] and 108% in [8].

`O=C(CSc1nc2sc3c(c2c(=O)n1-c1ccc(Cl)cc1)CCCC3)NNC(=O)Nc1cccc(C(F)(F)F)c1`: the growth in assay [1] is 36.3%; in [2], 21.8%; in assay [3], 16.7%; in [4] it was 7.37% (active); in assay [5], 35.4%; in assay [6], 17.3%. Moreover, the growth in [9] was -17% (active); in assay [7], 33.2%.

Take `CC(=O)Nc1cc(F)cc(-c2ccc3[nH]cc(-c4ccccc4)c3n2)c1`: the growth in [1] was 111%; in assay [2], 12.9%; in assay [3], -2.16% (active); in [4], 20%; in assay [5] it was 49%; in assay [6] it was -1.28% (active). Besides, the results for the growth in [9] and in assay [7] were -62.4% (active) and -67.5% (active), respectively.

With `CCOC(=O)c1csc(NC(=O)CSc2nc3sc4c(c3c(=O)n2-c2ccc(Cl)cc2)CCCC4)n1`, the growth in assay [1] is 86.2%; in [2] it was 96%; in assay [3], 98.4%; in [4], 92.4%; in assay [5], 78%; in [6], 85%. In addition, the figures for the growth in assay [9], in assay [7] and in assay [8] were 56.5%, 105% and 105%, respectively.

Turning to `Cc1c(Nc2nnc(SCC(=O)Nc3sc4c(c3C#N)CCCC4)s2)c(=O)n(-c2ccccc2)n1C`, the growth in assay [1] is 127%; in assay [2] it was 100%; in [3], 102%; in [5] it was 102%; in [6] it was 92.9%; in assay [9] it was 88.7%. Besides, the results for the growth in [7] and in [8] were 107% and 106%, respectively.

Turning to `O=C(CCN1C(=O)/C(=C/c2ccccc2F)SC1=S)N1CCOCC1`, the growth is 94% in assay [1]; 99% in assay [2]; 94.4% in assay [3]; 108% in assay [4]; 96.9% in assay [5]; 82.7% in [6]. Also, the growth in assay [9] was -34.1% (active); in assay [7] it was 85.1%; in assay [8], 113%.

With `Clc1ccc2c(NCCCN3CCOCC3)c3oc4ccccc4c3nc2c1`, the growth in [1] is 52.4%; in [2] it was 54.1%; in assay [3], 34.5%; in assay [4] it was 48.6%; in assay [5], 79.7%; in assay [6], 66.6%. Also, the growth in [9] was 17.3%; in [7] it was 70.6%.

For `CC(C)(O)c1cncc(-c2ccc3ncnc(N4CCc5cc(F)c(Cl)cc54)c3c2)c1`, the growth was -20% (active) in assay [1]; 25.2% in [2]; 42.6% in assay [3]; 13.4% in assay [5]; 12.2% in assay [9]; 24.8% in assay [7]. Besides, the growth in [8] was -1.1% (active).

Turning to `COc1ccc(COc2ccc(/C=C3/C(=O)Nc4cc(Cl)ccc43)cc2)cc1`, the growth is 83.8% in assay [1]; 100% in assay [2]; 96.8% in assay [3]; 86.1% in assay [4]; 96.7% in assay [5]; 88.6% in [6]. Also, the growth in [9] was 94.8%; in assay [7], 98.7%; in assay [8] it was 114%.
